Shown are actives, neighbours in structure and some others; about 18% of the full set was active somewhere.
DT40 TDP1 CPT – growth inhibition of DT40 Tdp1-/-;hTDP1 cells with camptothecin (screen for TDP1 inhibitors). Potency, µM (series often up to 46.2 µM), hits mostly inhibitors. 420,000 tested, 12% active. chicken DT40 Tdp1-/-;hTDP1 cells + 20 nM CPT, ATP luminescence, 48 h; note: nearly all actives have a fitted effect of over 55% in size
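Cell growth measured by CellTiter-Glo luminescence after a minimum 48 h, 37 C compound exposure with 20 nM CPT in Tdp1-knockout DT40 cells stably expressing hTDP1, seeded 400/well; qHTS titration format.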
PLK1 PBD block – blocks phosphopeptide binding to human PLK1 polo-box domain; P53350; Plk1 PBD binding of FITC phosphopeptide, fluorescence polarization; Potency, µM, usual class: inhibitors; 360,000 tested, 2.8% active; AID 720504; note: series mostly up to about 57 µM; nearly all actives have a fitted effect of over 65% in size
Target sequence (P53350 whole entry, looked up, the tested form may be a part): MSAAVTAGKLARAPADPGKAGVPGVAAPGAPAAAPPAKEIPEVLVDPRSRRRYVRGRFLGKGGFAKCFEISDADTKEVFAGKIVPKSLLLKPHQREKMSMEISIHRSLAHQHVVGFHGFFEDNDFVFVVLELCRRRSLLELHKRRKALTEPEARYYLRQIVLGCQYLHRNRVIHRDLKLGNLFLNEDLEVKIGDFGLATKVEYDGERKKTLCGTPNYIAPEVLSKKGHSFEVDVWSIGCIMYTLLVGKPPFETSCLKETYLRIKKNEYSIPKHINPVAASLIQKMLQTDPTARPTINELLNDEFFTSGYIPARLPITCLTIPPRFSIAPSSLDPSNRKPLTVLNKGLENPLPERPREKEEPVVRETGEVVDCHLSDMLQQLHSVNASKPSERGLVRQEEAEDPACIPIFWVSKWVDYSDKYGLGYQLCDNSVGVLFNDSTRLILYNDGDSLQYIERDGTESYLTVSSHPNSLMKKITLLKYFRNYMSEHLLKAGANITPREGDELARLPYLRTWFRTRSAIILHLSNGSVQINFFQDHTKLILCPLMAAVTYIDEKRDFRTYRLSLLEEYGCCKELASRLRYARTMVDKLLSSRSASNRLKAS
TDP1 inh – inhibitors of human tyrosyl-DNA phosphodiesterase TDP1 | Q9NUW8 | recombinant TDP1, AlphaScreen DNA substrate cleavage | Potency, µM (titrated, usually from 130 µM), actives largely listed as inhibitors | 350,000 tested, 0.28% active | AID 485290; note: nearly all actives have a fitted effect of over 40% in size
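AlphaScreen read-out: signal falls as enzyme removes the 3' tyrosine-FITC from a 5'-biotinylated DNA oligo (15 nM, 5 min, RT). Enzyme was E. coli-made recombinant Tdp1 at 1 nM, exposed to compound for 15 min beforehand; beads 10 ug/ml, 10 min.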
TDP1 cell noCPT – qHTS for Inhibitors of human tyrosyl-DNA phosphodiesterase 1 (TDP1): qHTS in cells in absence of CPT; 420,000 tested, 15% active; DT40 Tdp1-/- hTDP1 cells, no CPT, ATP luminescence, 48 h; Potency, µM (top dose mostly 46.2 µM), most hits filed as inhibitors; note: nearly all actives have a fitted effect of over 55% in size
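Camptothecin absent (DMSO only). Human TDP1-complemented DT40 knockout cells, 400 cells/well, 37 °C for minimum 48 hr; ATP measured via CellTiter-Glo, 30 min dark incubation, luminescence.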
VDR inh – inhibitors of human vitamin D receptor; P11473; VDR-SRC2-3 peptide fluorescence polarization, 2 h; Potency, µM, hits mostly inhibitors; 400,000 tested, 0.93% active
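VDR–SRC2-3 interaction, FP format. Cmpds 23 nl via pintool, brief spin, 2 h ambient incubation.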
GCN5L2 inh – inhibitors of human GCN5L2 histone acetyltransferase | Q92830 | GCN5L2 HAT assay, ThioGlo1 CoA-SH fluorescence | Potency, µM (titrated, usually from 58.9 µM), actives largely listed as inhibitors | 390,000 tested, 0.21% active
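Free CoA generated was detected with ThioGlo1 (50uM) fluorescence at Ex340nm/Em540nm, read immediately and after 20 min at room temperature. Enzyme, 20 nM in HEPES pH 7.5 buffer, saw compounds 15 min before adding 75uM H3(1-25) peptide and 70uM acetyl-CoA.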
A number is an active result; – = inactive; ? = inconclusive; · = not tested or not shown; [ ] = dose if it differs, or a comment. Calls come from the whole dose curve; as a rule, active = well fitted curve in the direction sought with a large enough effect; inconclusive = small, poorly fitted or top-dose-only effect, or another doubt; inactive = no such curve, though single readings can be large; an effect the other way counts as inactive or inconclusive.

SMILES	DT40 TDP1 CPT	PLK1 PBD block	TDP1 inh	TDP1 cell noCPT	VDR inh	GCN5L2 inh
COc1ccc(CNC(=O)c2cc3cccc(O)c3oc2=N)cc1	?	–	–	–	–	–
O=C(OCC#CCSc1nnc(-c2cccc3ccccc23)o1)c1ccc(C(F)(F)F)cc1	·	·	–	·	·	·
COc1cccc(NC(=O)CC2NCCNC2=O)c1 (configuration not stated)	–	·	–	–	–	–
CCN1N=C(c2ccccc2)Cn2c1nc1ccccc12	?	–	–	16µM	–	–
CSc1cccc(NC(=O)C2CCN(S(=O)(=O)c3ccc(F)cc3)CC2)c1	?	–	–	20.6µM	–	·
NC(=O)/C(N=Nc1ccccc1)=N/Nc1ccccc1	18µM	–	–	?	–	–
Cc1cccc(NC(=O)CSc2nc3ccccc3c3nc(CCc4c(C)n[nH]c4C)nn23)c1	16µM	–	–	13µM	–	–
COc1ccc(NC(=O)Cn2cnc3ccc(S(=O)(=O)N4CCC(C)CC4)cc3c2=O)cc1Cl	7.3µM	·	–	4.1µM	?	–
COc1ccc(-c2nc3cnc(OC)nc3n(CCc3ccccc3)c2=O)cc1	–	·	·	–	–	–
Cc1ccc(S(=O)(=O)C[C@@H]2OC[C@H](C)N2S(=O)(=O)c2ccc(C)cc2)cc1	?	–	·	?	·	·
OC(c1ccccc1)(c1ccccc1)C1CCN(CCCOc2ccc(F)cc2)CC1	?	–	·	?	·	·
COc1ccc(N=Nc2cc(C)ccc2O)cc1	–	–	·	–	–	–
Cc1ccc(CNC(=O)c2ccc3c(=O)c(O)c(-c4ccc(C)cc4)[nH]c3c2)cc1	4.1µM	–	–	6.5µM	–	–
CCOc1ccc(-c2nnc(SCC(=O)Nc3cc(F)ccc3F)o2)cc1	?	·	–	?	–	–
CC1(C)CC(=O)C(C(C2=C(O)CC(C)(C)CC2=O)c2ccc([N+](=O)[O-])cc2)C(=O)C1 (configuration not stated)	?	–	–	–	?	–
Cc1ccc(C(=O)N(c2ccccc2)C2CC(C)N(C(=O)c3ccco3)c3ccccc32)cc1 (configuration not stated)	7.3µM	–	–	4.6µM	–	–
CC(C)C[C@@H](CN1CCC[C@H]1CN1C(=O)C(=O)NC[C@@H]1Cc1ccc(O)cc1)N1C[C@H](Cc2ccc(O)cc2)N(CC2CCCCC2)C(=O)C1=O	–	–	·	–	·	·
Cc1cccc(N2CCN(S(=O)(=O)c3cc(C(=O)Nc4ccc(Oc5ccccc5)cc4)ccc3F)CC2)c1C	5.2µM	·	–	?	–	–
CCN(CC)C(=O)c1sc(NC(=O)c2cc(-c3ccc(C)s3)nc3ccccc23)c(C(=O)OC)c1C	?	15µM	–	23µM	–	–
CC(C)CN1CCC(=O)N(C(CSc2ccc(Br)cc2)Cc2ccccc2)CC1 (configuration not stated)	·	·	–	·	–	·
CC(=O)N1CCc2c(sc3c2c(=O)n(-c2ccccc2)c(=O)n3CC(=O)c2ccc(F)cc2)C1	–	·	–	?	–	–
CCc1ccc(C(=O)CSc2nc(N)cc(=O)[nH]2)cc1	?	–	·	?	–	–
O=C(Nc1cccs1)Nc1c(F)cc(F)cc1Br	7.3µM	–	–	23µM	–	–
COc1cccc(C(=O)Nc2nnc(-c3cccs3)o2)c1	16µM	–	–	?	–	–
Cc1ccc(CSCCC(=O)N2CCN(c3cc(C)ccc3C)CC2)cc1	23µM	·	–	13µM	–	–
SMILES	DT40 TDP1 CPT	PLK1 PBD block	TDP1 inh	TDP1 cell noCPT	VDR inh	GCN5L2 inh
CCOC(=O)C1=CCC(c2cccs2)N(S(=O)(=O)c2ccc(C)cc2)C1 (configuration not stated)	?	–	·	?	·	·
COc1ccc(Br)cc1CN1CCN(Cc2c[nH]c3ccccc23)CC1	4.6µM	–	·	7.3µM	–	–
COc1ccc(-n2nc([N+](=O)[O-])c(=NCc3ccc4c(c3)OCO4)n2O)cc1	?	–	–	18µM	–	–
Cc1ccc(S(=O)(=O)Nc2ccc3cn[nH]c3c2)c(C)c1	?	–	–	–	–	–
Cc1ccccc1NC(=O)Cc1nc(COC(=O)c2ccc(O)cc2O)cs1	?	–	–	?	–	–
O=C(CN1CCCC1)N1c2ccccc2C=Cc2ccccc21	–	–	–	–	–	–
O=C(O)c1c(Cl)c(Cl)c(Cl)c(Cl)c1C(=O)OCC1CCCO1 (configuration not stated)	–	–	·	–	·	·
COc1cc(/C=C(/C#N)c2ccc(F)cc2)ccc1Oc1ccc([N+](=O)[O-])cn1	2.9µM	–	–	3.7µM	–	–
COc1ccc(NC(=O)N2CC3(CCN(C(=O)c4ccc(OC)cc4)CC3)C2)cc1	–	·	·	–	–	–
CCC(NC(=O)c1cc(COc2cc(C)c(Cl)c(C)c2)on1)c1ccncc1 (configuration not stated)	?	–	–	21µM	–	–
CCCCSc1ncnc2c1ncn2C1CCCCO1 (configuration not stated)	–	–	·	?	–	·
Cc1ccccc1CCNC(=O)c1cc2cc(S(=O)(=O)N3CCCCC3)ccc2n1C	10.3µM	·	–	18.4µM	–	–
COc1cccc(-c2nnc3sc(CN4CCCCC4)cn23)c1	1.16µM	·	–	1.3µM	–	–
CCCC1C(=O)Nc2ccccc2N1C(=O)c1ccc(C(C)(C)C)cc1 (configuration not stated)	?	–	·	21µM	–	–
CCc1nc2c(OCc3ccccc3)cccn2c1N(Cc1ccccc1)C(C)=O	18.4µM	–	·	?	·	·
CC(C)c1ccc(NC(=O)c2ccc3c(c2)CCN3S(C)(=O)=O)cc1	21µM	–	·	8.2µM	–	–
COc1ccc(-c2ccc3oc(-c4ccsc4)cc3c2)cc1	–	–	·	–	–	·
Cc1ccc(NS(=O)(=O)c2cccc(C(=O)NCC(c3ccco3)N3CCCC3)c2)cc1 (configuration not stated)	?	–	–	?	–	–
CSc1nccc(NC(=O)c2cccc(Br)c2)n1	–	–	·	21µM	–	–
CC(=O)c1sc(NC(=O)C2CCN(C(=O)c3ccccc3C)CC2)nc1-c1ccccc1	18µM	–	·	?	–	–
CCN(CC(=O)Nc1c(F)cccc1F)C(=O)CCCN1C(=O)c2cccc3cccc(c23)C1=O	?	–	·	?	·	·
COc1ccc(C)cc1NC(=O)CSc1nnc(COc2ccc(Cl)cc2)n1Cc1ccco1	?	–	–	?	–	–
Cc1ccc(-n2c(N)c(C(=O)NCc3cccnc3)sc2=S)cc1	?	28µM	–	?	–	?
COc1cc(C2C(C#N)=C(N)N(c3sc4c(c3C#N)CCCC4)C3=C2C(=O)CC(C)(C)C3)cc(OC)c1OC (configuration not stated)	20.6µM	–	–	16.4µM	–	–
Cn1cnc(S(=O)(=O)NC2CCN(Cc3c(F)cccc3Cl)CC2)c1	–	–	–	–	–	–
O=C(CN1CCN(c2ncc(C(F)(F)F)cc2Cl)CC1)N1CCN(c2ncc(C(F)(F)F)cc2Cl)CC1	17.8µM	–	–	15.8µM	–	–
O=C(NCCc1csc(-c2cccnc2)n1)c1ccco1	–	–	–	–	–	–
